Jurkat NFkB inh: inhibitors of induced NF-kB luciferase reporter, primary screen, TCR NF-kB activation inhibitor project, cell-based, luminescence, uHTS. Jurkat, PMA/ionomycin-induced NF-kB luciferase reporter. inhibition, % at 4 µM. actives 0.53% (n = 330,000); in the data active = inhibition above about 50%
Gli-Sufu antag: Gli-Sufu pathway antagonists, primary screen, luciferase luminescence, Sufu-KO-LIGHT cells, uHTS; AID 588413, 2011; actives 0.74% (n = 340,000); inhibition, % at 5 µM; Sufu-KO-LIGHT fibroblasts, Gli luciferase reporter luminescence;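 active = inhibition above about 55%, limit read from the data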;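 also: 0% = DMSO-treated cells and 100% = wells with medium but no cells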
Mdm2 MdmX PPI: inhibitors of human Mdm2-MdmX association, primary screen, cell-based, luminescence, split luciferase, SaOS-2, uHTS; AID 485346, 2010; actives 3% (n = 330,000); Protein Mdm4 (Homo sapiens) + E3 ubiquitin-protein ligase Mdm2 (Homo sapiens), …; SaOS-2 split-luciferase Mdm2/MdmX complementation; inhibition, % at 8 µM;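 active = inhibition of at least 50% at 8 µM in the primary screen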
aSyn 5UTR inh: MLPCN primary screen, SNCA 5' untranslated region | actives 0.82% (n = 300,000) | inhibition, % (tested at 7.5 µM) | alpha-synuclein 5'UTR reporter, inhibitor activity; in the data active = inhibition above about 60%;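 also: H4 neuroglioblastoma cells stably carrying SNCA 5'UTR luciferase fusion; 0% = DMSO wells and 100% = positive control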
CSC inhib: cancer stem cell viability inhibitors, primary screen, luminescence; cancer stem cell-like cells viability; inhibition, % at 7.5 µM; actives 1.1% (n = 300,000); in the data active = inhibition above about 75%; tested in HMLE shEcad cells
697 NFkB inh: inhibitors of PMA/ionomycin-induced NF-kB reporter, 697 cells, primary screen, B-cell NF-kB inhibitor project, cell-based, luminescence, uHTS. 697 B-cell NF-kB luciferase reporter, 16 h. inhibition, % at 4 µM. actives 0.33% (n = 330,000). AID 435022, 2010; in the data active = inhibition above about 35%
Mdm2 MdmX conf: Mdm2-MdmX complex disruptors, retested hits, confirmation, luminescence, single concentration; shares compounds with Mdm2 MdmX PPI; Mdm2-MdmX binding, luminescent assay; inhibition, % at 8 µM; actives 55% (n = 10,000); AID 489028, 2010; in the data active = inhibition above about 40%
FLuc counter: full-length luciferase signal inhibition, confirmation, counter-screen for Mdm2/MdmX interaction inhibitor project, cell-based, single concentration, SaOS-2. inhibition, % at 8 µM. actives 77% (n = 6,200). shares compounds with Mdm2 MdmX PPI. SaOS-2 full-length luciferase counterscreen, luminescence;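 active = mean inhibition at 8 µM reaching about 37%, which flags the compound as non-specific, limit read from the data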;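 also: p53-null SaOS-2 cells with luciferase driven by a doxycycline-inducible promoter; compound on cells about two nights before reading with doxycycline added after day one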
Starred values were filed as active, the others as inactive; . = no result shown. Rows were chosen to be rich in hits. Some 4.5% of all compounds tested hit in one or more screens of this group.

SMILES	Jurkat NFkB inh	Gli-Sufu antag	Mdm2 MdmX PPI	aSyn 5UTR inh	CSC inhib	697 NFkB inh	Mdm2 MdmX conf	others
O=C(Nc1ncccc1O)c1ccc2c(c1)OCO2	-37	-33	22	-207	-7	-130	.
CCN1CCN(Cc2ccc(NC(=O)c3cc(NC(=O)N4CCNC4=O)cc(OC)c3)cc2C(F)(F)F)CC1	11	19	76*	-18	-8	13	50*	FLuc counter=68*
CCC(=O)Nc1nc(-c2ccc3c(c2)CC(C)N3S(C)(=O)=O)cs1 (stereo not drawn)	-13	-27	7	-70	-1	4	.
O=C(/C=C/c1ccccc1)c1ccc(NC2=NCCCS2)cc1	.	5	.	.	66	.	.
CCc1ccc(NC(=O)c2cnc(N3CCN(c4ccccn4)CC3)c3ccccc23)cc1	24	29	64*	-28	19	-25	56*	FLuc counter=60*
CC(=O)Nc1ccc(S(=O)(=O)N(C)CC(=O)OCCOc2cccc(C)c2)cc1	9	2	9	-5	-12	-18	.
CC(C)(C)NC(=O)C(c1ccc(-c2ccccc2)cc1)N(C[C@H]1CC[C@@H]([C@@H]2CC[C@H](CO)O2)O1)C(=O)c1cccc(Cl)c1 (stereo partly drawn)	.	2	50*	.	.	20	11
Cc1cccc(/C=C/C(=O)c2ccc([N+](=O)[O-])o2)c1	38	-7	100*	14	24	-9	100*	FLuc counter=53*
COc1ccc(C2C(C#N)=C(N)Oc3cc(O)ccc32)cc1OC (stereo not drawn)	1	3	17	-11	-12	-22	.
Cc1cc(Oc2ccc(-c3nnc(-c4ccccc4)o3)cc2[N+](=O)[O-])ccc1Cl	-6	-13	75*	13	-10	-11	2
O=C(c1ccc(Cl)cc1)N(Cc1cccs1)C1CCS(=O)(=O)C1 (stereo not drawn)	15	2	13	8	-6	7	.
CC(=O)Nc1ccc(C=NNC(=O)c2ccc(NS(=O)(=O)c3cccs3)cc2)cc1	0	-4	-5	.	-7	-7	.
COc1ccc(NC(=O)c2ccccc2NC(=O)CSc2ccc(Cl)cc2)cc1	-22	11	84*	-67	-6	-50	43*	FLuc counter=71*
Oc1c(N=NC(=S)Nc2ccccc2F)c2ccccc2n1Cc1ccccc1F	6	18	64*	87*	.	22	48*	FLuc counter=46*
CCCNC(=O)c1ccc(C)c(NC(=O)C2=C(C)OCCS2)c1	-16	6	15	-11	5	-19	.
Cc1cc(C)cc(OCC(=O)OCC(=O)Nc2c(C)n(C)n(-c3ccccc3)c2=O)c1	-12	-45	1	9	-12	7	.
COc1nnc(-c2ccc(N3CCCCC3)c(NC(=O)C3CCCCC3)c2)c2ccccc12	19	3	90*	13	33	15	29
Cn1nc(C(=O)NC2CCCCC2)c2c1-c1ccccc1S(=O)(=O)C2	-15	10	0	-5	1	3	.
Cc1ccc(-n2nc3ccc(NC(=O)c4ccco4)cc3n2)cc1	-69	-6	-60	-83	-13	-79	.
Cc1nn(CC(=O)NCCCN2CC(C)CC(C)C2)c(=O)c2cccn12 (stereo not drawn)	3	-1	-13	17	4	-10	.
CCc1ccc(-c2nc(CN3CCC(C(=O)N4CCN(c5ccccn5)CC4)CC3)c(C)o2)cc1	17	14	27	.	.	-18	.
Cc1cc(C)nc(NCCCc2ccccc2)n1	0	3	-20	3	0	-49	.

Assay outcomes as filed in PubChem.
